TTR transcr act: TTR transcription activators in neuroblastoma reporter cells, primary screen, cell-based, luminescence, SH-SY5Y, TTR promoter Gaussia luciferase | 100% = recombinant luciferase protein wells | activation, % at 16.7 µM | 92,000 tested, 1.3% active | AID 1117267, 2014;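 active = activation above the mean of all tested compounds plus 3 SD, cut at about 9.5% in these data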;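 note: cells exposed to compounds for one day before reading; 0% = median of all test compound wells on the plate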
TTR inh HuH7: TTR promoter reporter inhibitors in hepatoma cells, counter-screen for TTR transcription activator project, cell-based, luminescence, HuH7 hepatoma | 1,100 tested, 4% active | inhibition, % at 16.7 µM | HuH7 TTR promoter-Gaussia luciferase reporter | shares compounds with TTR transcr act;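 active = average inhibition above the solvent-only control wells' mean plus 3 SD, cut at about 15% in these data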;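 note: 0% = cells with DMSO only and 100% = cells with inhibitor control FD; inhibitors lower well luminescence so higher value means more inhibition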
TTR act confirm: TTR transcription activators, retest, confirmation, cell-based, luminescence, SH-SY5Y, triplicate. shares compounds with TTR transcr act. SHSY5Y TTR promoter Gaussia luciferase; 100% = purified Lucia enzyme wells, no cells. activation, % at 16.7 µM. 1,100 tested, under 10 active. AID 1117280, 2014;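 active = mean activation above a set limit taken from the earlier primary screen, cut at about 11% in these data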;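 note: 0% = DMSO-treated cells and 100% = recombinant Lucia luciferase without cells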
The depositor's hits bear a star. The entries come from a sample that favours hits as a whole.

SMILES | TTR transcr act | others
COC(=O)c1cn(-c2ccccc2)nc1-c1ccc(OC)cc1 | -3.1
O=C(Cn1cnc2ccccc2c1=O)N1CCOCC1 | 12.0* | TTR inh HuH7=-10.3;TTR act confirm=0.1
CCOC(=O)C1=C(CSc2nc(-c3ccncc3)ccc2C#N)OC(N)=C(C#N)C1c1ccc(OC)cc1 (centres undefined) | 2.3
O=C(C[n+]1ccccc1)Nc1ccccc1 | -0.2
CCC(=O)Nc1ccc(Cl)cc1C(=O)c1ccc[nH]1 | -0.3
Cc1cc(C)c(C#N)c(SCc2ccc([N+](=O)[O-])cc2)n1 | 9.5
O=C(CCN1CCOCC1)c1ccc(N2CCCCC2)cc1 | 10.0* | TTR inh HuH7=-8.6;TTR act confirm=-0.4
COc1ccc(S(=O)(=O)Nc2ccccc2)cc1OC | 0.3
CCOC(=O)CCSc1nc(C)c2cc(C)c(C)cc2n1 | 14.5* | TTR inh HuH7=-4.7;TTR act confirm=-1.7
C[C@@H]1CCN(C2CC2)S(=O)(=O)c2c(cccc2N2CCC[C@@H]2C)O1 | 0.5
COC(=O)C1=C(C(=O)OC)[C@@]2([C@@H](Cc3ccc(C)cc3)Nc3ccccc3)C=C[C@@H]1O2 | -6.7
Cn1cnnc1SCC(=O)Nc1ccc(Cl)cc1 | 12.6* | TTR inh HuH7=-10.5;TTR act confirm=0.4
COC(=O)[C@]12C[C@H](CC(=O)NCc3cccs3)C(=O)N(Cc3ccc4c(c3)OCO4)C1=C[C@H](C(C)C)O[C@@H]2C1CC1 | -0.2
O=C(C1CC1)N1CCN=C1SCc1ccccc1 | -1.7
Cc1c(C(=O)N(Cc2ccc(N(C)C)cc2)C2CCS(=O)(=O)C2)oc2ccccc12 (centres undefined) | 0.2
CC(C)[C@H](NC(=O)N1CC(=O)Nc2ccccc21)C(=O)N[C@@H](Cc1ccccc1)C(=O)O | 2.0
CCC[C@H]1[C@@H](NC(=O)c2ccc(C)cc2)CC[C@@]23CCCN2C(=O)CCC[C@@H]13 | 0.8
O=C(NC1CCCCN(Cc2ccc(Cl)cc2)C1=O)c1cccc(C(F)(F)F)c1 (centres undefined) | 4.3
CC(C)(C)[C@H]1C=C(C(=O)O)O[C@@H](OCCCCO)C1 | 1.7
Cc1cccc(OCCC(=O)Nc2nnc(C)s2)c1 | 17.1* | TTR inh HuH7=-16.1;TTR act confirm=1.2
COc1ccc(C2OCCNC3C2C(=O)N(Cc2ccc(OC)cc2OC)C3Cc2ccccc2)cc1 (centres undefined) | -0.5
CC(=O)CC(=O)Nc1ccc2ccccc2c1 | -0.6
CC1=C(C(=O)N2CCCC(N3CCN(c4cccc(C(F)(F)F)c4)CC3)C2)OCCO1 (centres undefined) | 11.1* | TTR inh HuH7=-5.7;TTR act confirm=0.0
CCCNC(=O)COCc1cc(-c2ccc3c(c2)OCO3)on1 | -0.3
CCOc1ccc(-n2c(=O)cc(N3CCN(c4ccc(F)cc4)CC3)[nH]c2=O)cc1 | 0.7
SMILES | TTR transcr act | others
Cc1ccc(-c2c(NC(=O)c3cccc(C)c3)nc3ncccn23)cc1 | 2.2
O=C(NCc1cccs1)O[C@H]1CC[C@@]23CCCN2C(=O)CCC[C@H]3C1 | -0.1
O=C1CN(C(=O)OCc2ccccc2)c2ccccc2N1 | 14.4* | TTR inh HuH7=-9.5;TTR act confirm=0.1
CCCCCCc1ccc(NC(=O)[C@@H]2CC=C[C@@H]3CCN(Cc4ccccc4)C(=O)[C@@H]32)cc1 | -1.3
N#CCCN(Cc1cccnc1)C(=S)NC1CC2C=CC1C2 (centres undefined) | 10.3* | TTR inh HuH7=-8.8;TTR act confirm=0.9
O=c1cc(N2CCN(c3cccc(Cl)c3Cl)CC2)[nH]c(=O)n1C1CCCCC1 | 0.8
O=C(OCc1cn(Cc2cccc(Cl)c2)nn1)N1CCOCC1 | 0.3
COc1ccc(N(C(=O)c2ccco2)C(C(=O)NC2CCCC2)c2ccc(N(C)C)cc2)cc1OC (centres undefined) | 17.3* | TTR inh HuH7=-22.5;TTR act confirm=1.5
C[C@H]1CCC[C@H](O)CC(=O)c2c(O)cc(O)cc2CC(=O)O1 | -2.1
CCC[C@H]1[C@@H](OC(=O)NCCc2ccccc2)CC[C@@]23CCCN2C(=O)CCC[C@@H]13 | -2.1
COc1ccc(CN2CCN(Cc3cccc(Oc4ccccc4)c3)CC2)c(OC)c1OC | -1.6
CC(C)(C)OC(=O)N1CCC(N[C@@H](Cc2c[nH]c3ccccc23)C(=O)NCCc2c[nH]c3ccccc23)(C(=O)NC2CCCCC2)CC1 | -1.9
O=C(Nc1ccc(C(F)(F)F)cc1)OC1CC2CC1[C@H]1CCCCN1C2 (some centres undefined) | 1.0
COCCOC(=O)C1=C(C)Nc2ncnn2C1c1ccco1 (centres undefined) | 13.4* | TTR inh HuH7=-9.9;TTR act confirm=0.8
Nc1nnnn1/N=C/c1cc(Br)ccc1O | 11.5* | TTR inh HuH7=-17.0;TTR act confirm=0.4
C[C@H]1[C@@H](OC(=O)Nc2cccc(C(F)(F)F)c2)CC[C@@]23CCCN2C(=O)CCC[C@@H]13 | -0.7
CC(=O)c1cnc2nc(C)nn2c1C | 1.1
COc1ccc(C(C)(NC(C)=O)c2nc(-c3cc(F)cc(F)c3)cs2)cc1 (centres undefined) | -2.0
COC(=O)[C@]12C[C@H](CC(=O)NCc3cccs3)C(=O)N(CCC3=CCCCC3)C1=C[C@H](C1CCCC1)O[C@@H]2C | 1.7
Cc1ccc2nc(SCCC#N)nc(C)c2c1 | -2.7

High-throughput results from PubChem BioAssay.
